Measurements reported in PubChem BioAssay AID709 (SRMLSC, 2007).
Out of some 65,000 compounds screened, about 3,600 (5.5%) were called active. The sample holds actives, similar compounds and a random draw of the others, so the mix is not that of the screen. Values without a mark were called inactive.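 Rule for the calls: active = at 10 µM, mean starting fluorescence two-fold or more over control wells; inactive = the rest.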

Assay: intrinsic fluorescence of library compounds, ex339/em460 – biochemical, MLSMR library, data from DPM-DC assay, artefact control, profiling panel (AID 709);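 note: signal is the first read of a kinetic run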
Conditions: compound autofluorescence, ex339/em460 nm, NADH buffer; at 10 µM; active compounds read high; 1 = no-compound wells, NADH background

Structure (SMILES)	fluorescence fold increase
Cc1ccc(N(C(=O)CC2NC(=O)NC2=O)C2(C(=O)NC3CCCC3)CCCCC2)cc1 (stereo unspecified)	1.11
CCCn1c(=O)c2[nH]c(C3CCCC3)nc2n(CCC)c1=O	1.03
COC(=O)c1sc(NC(=O)c2ccc(OC)cc2OC)nc1C	2.06 (active)
CC1CCCN(C(=O)c2ccc3c(c2)C(=O)N(CCC2=CCCCC2)C3=O)C1 (stereo unspecified)	1.04
Cc1ccc2cccc(S(=O)(=O)N3CCN(c4ccccc4F)CC3)c2n1	1.14
COc1ccc(-c2ccnc(SCC(=O)N3CCOCC3)n2)cc1	1.54
C=C(C)Cn1c(SCC(=O)NCc2ccco2)nc2sc3c(c2c1=O)CCC3	1.09
COCc1nnc(NC(=O)CS(=O)(=O)Cc2ccccc2)s1	1.1
Cc1cc(C)c2c(n1)nn1c(N3CCOCC3)cc(C)nc21	2.97 (active)
Cc1ccc(NC(=O)CCN2CCc3ccccc3C2)cc1	1.02
Cc1nnc(SCC(=O)Nn2cnnc2)s1	1.03
O=C(NCc1ccccn1)c1ccc2nc(-c3ccco3)c(-c3ccco3)nc2c1	1.72
COC(=O)COc1ccc2oc(=O)cc(C)c2c1	2.31 (active)
CC(C)(O)C#Cc1ccc(C(=O)N2CCC(C(N)=O)(N3CCCCC3)CC2)cc1	1.1
COc1ccc(CCn2c(-c3ccco3)nc3nc4ccccc4nc32)cc1OC	1.07
Cn1c(=O)c2c(nc(OCc3cccnc3)n2Cc2ccccc2)n(C)c1=O	1.09
CS(=O)(=O)N(CC(=O)NCc1ccco1)c1ccc2c(c1)OCO2	1.14
CCOc1ccc2[nH]c(=O)c(C(c3nnnn3CCOC)N3CCOCC3)cc2c1 (stereo unspecified)	5.03 (active)
CCOC(=O)Cc1c(C)nc2c(C#N)c(C)nn2c1C	3.62 (active)
Cc1cccc(-n2ncc3c(N4CCc5ccccc54)ncnc32)c1	2.26 (active)
O=C(NCc1ccccn1)Nc1ccc(F)cc1	1.14
CCOc1ccccc1C1C(C(=O)OC)=CN(C)C=C1C(=O)OC	4.81 (active)
COc1ccc(-c2c3c(=O)n(C)c(=O)n(C)c3cn2-c2cccc(OC)c2)cc1	1.94
Cc1ccc(C)c(S(=O)(=O)n2cnc3ccccc32)c1	1.02
Fc1c(F)c(C(F)(F)F)c(F)c(F)c1N1CCN(c2ccc3nnc(C(F)(F)F)n3n2)CC1	1.93
COc1cc(CO)c(C2(CO)CCCC2)cc1OC	1.08

Structure (SMILES)	fluorescence fold increase
COc1ccc(Nc2oc(-c3ccccc3Cl)nc2C#N)cc1	2.11 (active)
O=C(CC1OC(=O)c2ccccc21)NC1CCCCC1 (stereo unspecified)	1.08
COc1ccccc1Nc1ncnc2c1oc1ccccc12	1.7
O=C1CCCC2=C1C(c1cccs1)n1nc(SCc3ccccc3)nc1N2 (stereo unspecified)	2.52 (active)
Cc1cc(C)cc(N(CC(=O)Nc2c(C)n(C)n(-c3ccccc3)c2=O)S(C)(=O)=O)c1	1.04
COC(=O)Cc1csc(Nc2c(C)n(C)n(-c3ccccc3)c2=O)n1	1.09
Cc1cc(C)c2cc(CN(Cc3cccs3)Cc3nnnn3CC3CCCO3)c(=O)[nH]c2c1 (stereo unspecified)	1.16
COc1ccc(CCNS(=O)(=O)c2ccc(F)cc2)cc1OC	1.09
Cc1ccccc1N1C(=O)C2ON(c3ccccc3)C(c3ccncc3)C2C1=O (stereo unspecified)	1.04
CCCCCCn1c(CN2CCCCC2)nc2c1c(=O)n(C)c(=O)n2C	1.13
O=C(Nc1ccncc1)c1cc2ccccc2o1	1.02
CCOc1ccc(C(CC(=O)O)NC(=O)COc2ccccc2)cc1 (stereo unspecified)	1.07
COc1cc(OC)cc(C(=O)Nc2ncc3c(n2)CC(C)(C)CC3=O)c1	1.1
Cc1ccc(Cn2c(NC(=O)c3ccco3)nc3ccccc32)cc1	1.32
O=C1CCCc2c1[nH]c1ccc(Br)cc21	1.13
COc1cc(OC)c(NC(=O)c2ccc(Br)o2)cc1Cl	1.09
COc1cc(C2C(C#N)=C(N)Oc3n[nH]c(-c4ccccn4)c32)cc(OC)c1OC (stereo unspecified)	1.09
C=CCn1c(C)cc(C(=O)CN2C(=O)c3ccccc3C2=O)c1C	1.04
Cc1ccc(NC(=O)c2cc(-c3ccc(C)o3)nc3ccccc23)nc1	2.48 (active)
CCOC(=O)c1cc2n(c1N)-c1ccccc1C2=O	1.16
CCNCc1cc2cc(C)ccc2[nH]c1=O	1.39
O=c1oc2cc(O)ccc2cc1-c1ccc(F)cc1	3.81 (active)
CC1CCCN(C(=O)Cn2c(=O)oc3ccccc32)C1 (stereo unspecified)	1.09
O=C(CSc1nnnn1C1CCCC1)Nc1ccc2c(c1)OCCO2	1.11
Cc1cc(C)nc(SCc2nnc(SCC(=O)OC3CCCCC3)o2)n1	1.08
